This passage reports growth results from PubChem BioAssay (NCI).

Where “and” joins values, the source holds several entries; their conditions need not be identical. Equal entries are not always repeated. The panel holds about 83,000 compounds, 20% with a hit somewhere; the sample as a whole holds those more often.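 96-well plates, one dose, 48 hours. Percent growth reported; active if below 10.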 Calls of active or inactive are those of the source.

For one assay, the system named is MOLT-4 leukemia. The assay can be described thus: NCI-60 one-dose screen, 48 h (100 = growth as untreated, 0 = no growth, -100 = all killed). As to conditions: 10 µM. Here is the method: Growth inhibition of the MOLT-4 human tumor cell line is measured as a screen for anti-cancer activity. Cells are grown in 96 well plates and exposed to the test compound for 48 hours. Compounds are tested at a single concentration, which is 10^-5 M for most compounds. The reported endpoint is percent growth (GI% or GIPRCNT), where numbers from 0 - 100% represent growth inhibition, and numbers from -100% - 0 represent cell death. For example, a value of 40 represents 60% growth inhibition. A value of 0 means no net growth occurred over the course of the experiment. A value of -40 indicates 40% of cells at the beginning of the experiment died by the end of the experiment. A value of -100 means all cells are dead at the end of the experiment.
NCI-60 Human Tumor Cell Lines Screen was performed using the standard one-dose NCI protocol, which is described in more detail at https://dtp.cancer.gov/discovery_development/nci-60/default.htm.
Compounds with GIPRCNT values below 10 were considered active. Activity score was based on GIPRCNT using the following formula: […]
Score is 0 for GIPRCNT values of 100 or above, 50 for GIPRCNT values of 0, and 100 for GIPRCNT values of -100.
With `COc1ccc(Cl)cc1C(=O)NCCc1ccc(S(=O)(=O)NC(=O)NC2CCCCC2)cc1`, the growth is 113% (inactive) and 98.6% (inactive). On to `CC(C)(C)c1cc(NC(=O)Cc2ccc(-c3cnc4cc(-c5cnn(CCN6CCOCC6)c5)ccc4n3)cc2)no1`, for which the growth was 13.8% (inactive). As to `Cc1[nH]c(-c2nc3ccccc3[nH]2)c(C)c1C(=O)NC(C)C1CCCCC1` (stereo unspecified), the growth is 72.4% (inactive). Consider `CC#C[C@]1(O)CC[C@H]2[C@@H]3CCC4=CC(=O)CCC4=C3[C@@H](c3ccc4c(c3)OCO4)C[C@@]21C`, for which the growth is 69.2% (inactive).

Still in this assay, the particulars now being: 10 µM unless noted.
Consider `Cn1c(SSc2ccc(-c3cccnc3)n2C)ccc1-c1cccnc1`, for which the growth was 80.2% (inactive) and 17.5% (inactive). Consider `CC[N+](CC)(CC(=O)Nc1c(C)cccc1C)Cc1ccccc1`, for which the growth was 99.8% (inactive) and 98.6% (inactive). Turning to `CC(=O)Nc1cc(S(=O)(=O)O)cc2cc(S(=O)(=O)O)c(N=Nc3ccccc3)c(O)c12`, the growth is 111% (inactive) and 94.7% (inactive).

Turning to `CC1=C(/C=C/C(C)=C/C=C/C(C)=C/C=N/NC(=S)NC(=S)N/N=C/C=C(C)/C=C/C=C(C)/C=C/C2=C(C)CCCC2(C)C)C(C)(C)CCC1`, the growth was -22.2% (active) and -41.2% (active). On to `N#C/C(=C1C=C/C(=N/O)C(Br)=C/1)c1ccccc1`, for which the growth was 18.5% (inactive). For `CCN(CC)C(=O)c1cccnc1`, the growth is 92.8% (inactive).

`CCN1CCN(CCNc2nccc(-c3c(-c4cccc(O)c4)nc4sccn34)n2)S1(=O)=O`: the growth was 89.7% (inactive) and 81.7% (inactive). The same measure, in the same setting: to `NC(=S)N/N=C(\c1ccc(Br)cc1)C1CC1` belongs 38% (inactive) and 45.2% (inactive); to `CCCCCN(CCCCC)CC(O)c1cc2c(c3ccccc13)CCCC2` (stereo unspecified), 41.7% (inactive) and 61.7% (inactive). Consider `CN(C)c1ccc(C(Cc2ccc3ccccc3n2)Cc2ccc3ccccc3n2)cc1`, for which the growth is 11.4% (inactive) and 74.6% (inactive). For the compound `CC(CN=Cc1ccccc1O)N=Cc1ccccc1O` (stereo unspecified), the growth is 120% (inactive) and 93.3% (inactive). `O=C(Nc1ccc(Br)cc1)c1cc(Br)ccc1O`: the growth was 17.4% (inactive) and -33.2% (active). As for `CC(=O)NC(Cc1ccccc1)C(=O)Oc1ccc2ccccc2c1` (stereo unspecified), the growth is 111% (inactive) and 102% (inactive). Regarding `O=[N+]([O-])c1ccc(-n2[nH]nnc2=S)cc1`, the growth was 102% (inactive). Same read-out and setting: with `CCOc1ccc2cc(-c3nn(CC4CCN(C)CC4)c4ncnc(N)c34)ccc2c1` the figure was 70.1% (inactive) and -4.41% (active); with `OCCN1CCN(CCO)CC1`, 92.9% (inactive) and 96.2% (inactive) and 97.8% (inactive); with `Oc1ccccc1C=NCC1CCC(CN=Cc2ccccc2O)CC1` (stereo unspecified), 75.6% (inactive). Regarding `CN1C(=O)C(N=Nc2ccc([N+](=O)[O-])cc2)SC1=S` (stereo unspecified), the growth is 76.7% (inactive) and 70.5% (inactive). The same measure, in the same setting: with `CC(=O)Nc1ccc2cc3ccc(NC(C)=O)cc3nc2c1` the figure was 54.9% (inactive) and 74.7% (inactive).

As to `CC(C)N=c1cc2n(-c3ccc(Cl)cc3)c3ccccc3nc-2cc1Nc1ccc(Cl)cc1`, the growth is 6.96% (active) and 15.3% (inactive) and -11.7% (active). As for `COC(=O)/C=C/c1cc(O)c2c(c1)C(C(=O)OC)C(c1ccc(O)c(O)c1)O2` (stereo unspecified), the growth is 17.8% (inactive) and 21.7% (inactive). The same measure, in the same setting: with `O=S(=O)(Nc1ccccc1)C1CCCCC1` the figure was 83% (inactive) and 92.4% (inactive); with `CC1=C(/C=C/C(C)=C/C=C/C(C)=C/C(=O)O)C(C)(C)CCC1`, 59.3% (inactive) and 99% (inactive) and 83.8% (inactive). Turning to `O=C(CN1CCN(c2cc3c(cc2F)c(=O)c(C(=O)O)cn3C2CC2)CC1)Nc1ccc(Cl)cc1`, the growth was 96.5% (inactive) and 92.7% (inactive). Consider `ClC/C=C/CSc1ncnc2nc[nH]c12`, for which the growth was 93.7% (inactive) and 85.3% (inactive).

As for `O=S1(=O)CC(Br)C(Br)C1` (stereo unspecified), the growth was 61.3% (inactive) and 68.6% (inactive). In the case of `O=[N+]([O-])c1ccccc1N(S(=O)(=O)c1ccccc1)S(=O)(=O)c1ccccc1`, the growth was -13.5% (active) and 103% (inactive). With `O=C1OC2(c3ccccc31)c1ccc(O)c(O)c1Oc1c2ccc(O)c1O`, the growth was 95.4% (inactive) and 121% (inactive). Take `COc1ccc2nc(Cl)cc(C)c2c1`: the growth was 100% (inactive) and 76.5% (inactive). For `CC1CCCc2sc3nc(NNC(=O)c4cnccn4)n(-c4ccccc4)c(=O)c3c21` (stereo unspecified), the growth is 5.36% (active) and 10.6% (inactive). Take `Clc1nc(Oc2ccccc2)nc(-c2cn(-c3ccccc3)c3ccccc23)n1`: the growth is 47% (inactive). Consider `CC(=O)C(/C=N/C(N)=O)=C(/C)O`, for which the growth was 111% (inactive). Regarding `CN1CCN(CCC=C2c3ccccc3Sc3ccc(S(=O)(=O)N(C)C)cc32)CC1`, the growth is 46.3% (inactive) and 28.2% (inactive).

The assay is the same for the next values; noted with them: 30 µM.
Consider `CC(C)(C)c1cc(NC(=O)Cc2ccc(-c3cnc4cc(-c5cnn(CCN6CCOCC6)c5)ccc4n3)cc2)no1`, for which the growth was 10.8% (inactive).

The assay is the same for the next values; noted with them: 100 µM.
In the case of `COc1ccc(Cl)cc1C(=O)NCCc1ccc(S(=O)(=O)NC(=O)NC2CCCCC2)cc1`, the growth was 60.6% (inactive).

Turning to `Cc1[nH]c(-c2nc3ccccc3[nH]2)c(C)c1C(=O)NC(C)C1CCCCC1` (stereo unspecified), the growth is -51.3% (active). In the case of `CC#C[C@]1(O)CC[C@H]2[C@@H]3CCC4=CC(=O)CCC4=C3[C@@H](c3ccc4c(c3)OCO4)C[C@@]21C`, the growth was -7.79% (active).
